Compound activity as filed in PubChem BioAssay.
Only some compounds are listed: those with a hit (about 4.3% of all), similar ones and a draw of the others.
KKLEB tox – reduces viability of KKLEB cystic fibrosis airway cells. KKLEB CF airway cells viability, ATPlite luminescence, overnight; stronger effect = lower value; cells stimulated with P. aeruginosa culture filtrate. activity change (cytotoxicity), % at 5 µM. actives 0.36% (n = 360,000);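 active = corrected activity change at or below -50% at 5 µM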
MITF TRPM1 inh – reduces MITF-dependent TRPM1 promoter luciferase signal. SK-MEL-5 TRPM1 promoter luciferase, 24 h. inhibition, % at 12.5 µM. actives 0.83% (n = 330,000). AID 488899;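 active = mean inhibition across replicates of 60% or more, whatever share of single replicates reaches that level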
CHOP inh – inhibitors of CHOP induction in ER stress response; CHO-K1 CHOP-promoter luciferase, tunicamycin-induced, 15-18 h; inhibition, % at 10 µM; actives 3.8% (n = 220,000); AID 2732;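 active = compounds that reduced the stress-induced luciferase reporter signal by more than about 70% of percent inhibition, limit read from the data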;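 also: 0% = tunicamycin plus vehicle and 100% = wells without tunicamycin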
Peg3 prom inh – reduces Peg3 promoter-driven luciferase expression in HeLa | HeLa PEG-Prom luciferase reporter, luminescence, overnight | inhibition, % at 20 µM | actives 1.7% (n = 360,000);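 active = inhibition of at least 50% at 20 µM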
CF NFkB inh – cystic fibrosis NF-kB activation inhibition | KKLEB NF-kB-GFP reporter, PAF-induced, GFP fluorescence overnight | inhibition, % at 5 µM | actives 0.86% (n = 360,000) | AID 588850;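 active = at least 50% inhibition at 5 µM, scaled per plate between neutral and stimulator controls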;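 also: PAF is a Pseudomonas aeruginosa culture filtrate used as stimulus; plate controls were PAF-stimulated DMSO wells for no effect and unstimulated DMSO wells for full effect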
HIF-2a inh – HIF-2a inhibition; 786-0 RCC cells HIF-2a reporter, luciferase luminescence, overnight; inhibition, % at 18.8 µM; actives 0.72% (n = 360,000);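 active = inhibition of the luminescence signal of 40% or more relative to plate controls, in a single-dose primary screen at 18.75 µM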
* hit, by the source's call; . = no result shown.

SMILES	KKLEB tox	MITF TRPM1 inh	CHOP inh	Peg3 prom inh	CF NFkB inh	HIF-2a inh
CNC[C@@H]1Oc2cc(Br)ccc2S(=O)(=O)N([C@@H](C)CO)C[C@@H]1C	2	.	.	-5	-4	1
CC(C)CC(N)c1csc(NC(=O)Nc2ccccc2-c2ccccc2)n1 (stereo unspecified)	-10	.	.	104*	2	2
CC(=NNC(=S)N1CC2CCC(CC2)C1)c1cnccn1	-11	65*	.	2	0	-61
Cc1ccc(NC(=O)c2nc[nH]c2C(=O)N2CCN(C(=O)OC(C)(C)C)CC2)cc1	16	-5	.	-10	-12	-17
O=C(N/N=C/c1cc([N+](=O)[O-])ccc1O)c1c[nH]c2ccccc12	-6	-9	81*	20	4	-7
CC(C)(C)OC(=O)N[C@@H](Cc1ccccc1)c1nnc(SCC(N)=O)o1	15	-1	9	6	-6	9
CCN1/C(=C/C=C/c2oc3ccc(-c4ccccc4)cc3[n+]2CC)Oc2ccc(-c3ccccc3)cc21	-20	102*	108*	84*	-412	86*
CC(C)(C)c1ccc(-c2cn(-c3ccc(Br)cc3)c3[n+]2CCCS3)cc1	-12	90*	49	45	15	17
CCC(=NCCc1c(C)[nH]c2ccc(OC(F)(F)F)cc12)C1=C(O)CC(c2ccccc2)CC1=O (stereo unspecified)	-17	7	37	38	29	28
Cc1ccc(C2CC(=O)C=C(Nc3ccc(Cl)cc3)C2)cc1 (stereo unspecified)	2	0	73*	5	22	12
Cc1ccccc1C(=O)Nc1ccc2c(C#N)c3nc4ccccc4nc3n2c1	6	-6	96*	3	-112	-12
O=C(CCCN1C(=O)/C(=C/c2ccccc2Cl)SC1=S)Nc1ccccn1	-7	13	91*	16	12	79*
CCCc1ccc2oc(C(=O)N(C)Cc3nccs3)c(C)c2c1	-12	-35	.	-221	16	-264
O=C(Oc1c(Cl)cc(Cl)c2cccnc12)c1cccs1	18	13	62	29	1	-6
CCOc1cc(/C=N/NS(=O)(=O)c2ccccc2)ccc1OS(=O)(=O)c1ccc(C)cc1	10	6	87*	6	-7	9
O=C1CC(c2ccccc2)CC(O)=C1C=Nc1ccccc1Cl (stereo unspecified)	-21	17	60	3	20	6
CC(C)C[C@@H](CO)N1CCN(Cc2cccc(C#N)c2)CCC1=O	-24	-2	.	-8	25	5
CC1C(=O)CC(c2ccccc2)N(C)C1c1ccccc1 (stereo unspecified)	-1	0	79*	3	-40	7
CCCCCC(=O)N1C[C@H](O)[C@@H](n2cc(COC(=O)c3ccccc3)nn2)C[C@@H]1c1ccc(Cl)cc1	-2	.	.	10	-3	-5
O=C(CN1CCN(Cc2ccccc2)CC1)N=Nc1c(O)[nH]c2ccccc12	-8	-5	10	52*	-3	13
Cc1ccc2nc(SCC(=O)c3ccc(Cl)s3)[nH]c2c1	23	-20	71*	-118	-20	-210
CCN=C1S/C(=C\c2ccc(O)c(OCC)c2)C(=O)N1CC	-18	-32	42	-3	34	-60
CCOC(=O)CSc1nc2nc(C)cc(C)n2n1	0	-5	83*	-6	9	3
O=C(CN1CCNC(=O)C1)NCCc1ccc(Cl)cc1Cl	-1	1	18	-13	-2	16
Cc1ccc(S(=O)(=O)N[C@H](C(=O)NCC2CCC(C(=O)O)CC2)C(C)C)cc1 (stereo partly specified)	4	-8	.	3	-16	16
SMILES	KKLEB tox	MITF TRPM1 inh	CHOP inh	Peg3 prom inh	CF NFkB inh	HIF-2a inh
c1cnc2ccc(-c3ccc4ncccc4c3)cc2c1	-33	-32	.	-189	58*	-56
CCOc1ccc(-c2n[nH]c(C)c2Oc2ccccc2OC)c(O)c1	-5	4	19	34	-7	20
Cc1nc(-c2cccc(NC(=O)c3ccc(Cl)c(S(=O)(=O)N4CCCC4)c3)c2)cs1	-6	.	.	55*	-6	-37
Oc1cccc(/C=N/n2c(C3CCCCC3)n[nH]c2=S)c1	-10	6	.	8	8	6
CCN(CC)CCNc1c(C)cc(CO)c(Cl)c1C	-7	.	.	72*	13	20
COc1ccc(-c2csc(C(C)(NC(C)=O)c3ccccc3)n2)cn1 (stereo unspecified)	3	.	.	10	5	-2
O=C(CCS(=O)(=O)c1ccc(F)cc1)Nc1nc(-c2ccncc2)cs1	-10	23	.	15	18	6
Cc1cccc(C)c1NC(=O)CNC(=O)c1cn(-c2ccccc2)nc1-c1ccccc1	9	5	.	-4	-30	-6
Cc1ccc(Nc2nc(N)c([N+](=O)[O-])c(NCc3ccco3)n2)cc1C	-19	-17	79*	-82	16	-260
COc1ccc(-c2cc(C(F)(F)F)nc(N3CCN(Cc4ccccc4)CC3)n2)cc1OC	-8	6	19	5	4	16
Cc1[nH]c2c(Br)cccc2c1[C@H]1[C@@H](CC#N)C1(C)C	-3	-2	72*	37	4	27
CNC(=O)C1Cc2c(-c3ccccc3Oc3ccccc3)ccnc2O1 (stereo unspecified)	-3	.	.	5	23	11
CCc1cc2c(COC(=O)c3c(C)noc3C)cc(=O)oc2cc1O	-1	-11	95*	14	-6	4
Cc1ccc(-n2nc3c(c2NC(=O)c2ccco2)CS(=O)C3)cc1 (stereo unspecified)	-6	10	.	2	-27	18
S=C(Sc1ccc(Cl)cc1)Sc1ccc(Cl)cc1	.	.	106*	.	.	.
CCOC(=O)c1[nH]c2cc3c(cc2c1NC(=O)CN1CCc2ccccc2C1)OCO3	-4	13	.	68*	-2	-8
CCOC(=O)[C@@H]1[C@H]2COc3ccc(Br)cc3[C@@H]2N2C(=O)N(c3ccc(C)cc3)C(=O)[C@]12C	-11	7	.	2	1	11
O=C(CSc1ncnc2c1cnn2-c1ccc(F)cc1)NCc1ccc2c(c1)OCO2	8	-2	89*	1	-4	9
Cn1c2ccccc2c(=O)c2ccc(C#CC3(O)CCCCC3)cc21	-42	15	.	70*	48	3
COc1ccc(-c2nc(NC(=O)C3CCN(c4nc5ccccc5o4)CC3)sc2C)cc1	7	18	78*	14	-24	10
CCNC(=S)N/N=C/c1cccc(OCc2c(F)cccc2Cl)c1	10	-6	42	-9	13	-22
CC1CN(S(=O)(=O)c2ccc(C(=O)Nc3nnc(-c4ccc5c(c4)CCCC5)o3)cc2)CC(C)O1 (stereo unspecified)	-10	18	104*	23	3	0
NC(=S)NNc1ccnc2cc(Cl)ccc12	12	6	-18	0	0	17
O=C(COC(=O)c1cc(-c2cccs2)nn1-c1ccccc1)Nc1ccc(F)c([N+](=O)[O-])c1	-2	7	8	1	-7	8
